Measurements as given in PubChem BioAssay AID1159580 (chemical genetic matrix, 2015).
About 2,000 (36%) of roughly 5,500 compounds were called active. Another 18% or so got no clear call; they are omitted. Rule as the data show it: active = normalized growth mostly below about 0.91 (no sharp cut-off); inconclusive = no clear call, values can overlap the other calls; inactive = mostly above about 0.92. The list shows a part of the results.

Experiment: chemical genetic growth profiling, strain panel (AID 1159580);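 also: tested at 20 µM; growth read once vehicle control cultures reached saturation at 30 °C; 1 = growth at the plate median or of vehicle wells; lower values mean less growth of the strain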
Conditions: S. cerevisiae deletion strains, growth OD

Measured: normalized growth

COc1cc(OC)cc(/C(N)=N\O)c1
inactive: locus YAR019C, strain CDC15, active compounds read low 0.981 | locus YBL105C, strain PKC1, active compounds read low 0.99 | locus YBR135W, strain CKS1, active compounds read low 0.986 | locus YBR136W, strain MEC1, active compounds read low 0.975 | locus YBR160W, strain CDC28, active compounds read low 0.993 | locus YDL017W, strain CDC7, active compounds read low 0.989 | locus YDL028C, strain MPS1, active compounds read low 0.982 | locus YDL101C, strain DUN1, active compounds read low 0.992 | locus YDL108W, strain KIN28, active compounds read low 0.982 | locus YDL132W, strain cdc53, active compounds read low 0.997 | locus YDL214C, strain PRR2, active compounds read low 0.956 | locus YDR052C, strain DBF4, active compounds read low 0.991 | locus YDR054C, strain cdc34, active compounds read low 0.992 | locus YDR226W, strain ADK1, active compounds read low 0.994 | locus YDR477W, strain SNF1, active compounds read low 0.958 | locus YER123W, strain YCK3, active compounds read low 0.927 | locus YER133W, strain GLC7, active compounds read low 0.971 | locus YFL009W, strain cdc4, active compounds read low 0.991 | locus YFL029C, strain CAK1, active compounds read low 0.975 | locus YFR003C, strain YPI1, active compounds read low 0.99 | locus YFR019W, strain FAB1, active compounds read low 0.961 | locus YFR028C, strain CDC14, active compounds read low 0.994 | locus YGR040W, strain KSS1, active compounds read low 0.959 | locus YGR052W, strain FMP48, active compounds read low 1.02 | locus YGR092W, strain DBF2, active compounds read low 0.943 | locus YHR030C, strain SLT2, active compounds read low 0.874 | locus YHR079C, strain IRE1, active compounds read low 0.909 | locus YHR082C, strain KSP1, active compounds read low 0.994 | locus YHR205W, strain SCH9, active compounds read low 0.891 | locus YIL147C, strain SLN1, active compounds read low 0.963 | locus YJL095W, strain BCK1, active compounds read low 0.875 | locus YJL128C, strain PBS2, active compounds read low 0.967 | locus YJL157C, strain FAR1, active compounds read low 0.983 | locus YJR016C, strain ILV3, active compounds read low 0.997 | locus YJR066W, strain TOR1 (second series), active compounds read low 0.929 | locus YJR066W, strain TOR1, active compounds read low 0.966 | locus YKL048C, strain ELM1, active compounds read low 0.962 | locus YKL067W, strain YNK1, active compounds read low 0.961 | locus YKL101W, strain HSL1, active compounds read low 0.925 | locus YKL193C, strain SDS22, active compounds read low 0.992 | locus YKL203C, strain TOR2, active compounds read low 1.01 | locus YLR133W, strain CKI1, active compounds read low 0.958 | locus YLR403W, strain SFP1, active compounds read low 0.937 | locus YML070W, strain DAK1, active compounds read low 0.943 | locus YMR001C, strain CDC5, active compounds read low 0.991 | locus YMR205C, strain PFK2 (second series), active compounds read low 0.963 | locus YMR277W, strain FCP1, active compounds read low 0.997 | locus YNL006W, strain LST8, active compounds read low 0.993 | locus YNL020C, strain ARK1, active compounds read low 0.959 | locus YNL161W, strain CBK1, active compounds read low 0.988 | locus YNL183C, strain NPR1, active compounds read low 0.95 | locus YNL207W, strain RIO2, active compounds read low 0.988 | locus YNL222W, strain SSU72, active compounds read low 0.991 | locus YNL307C, strain MCK1 (second series), active compounds read low 0.951 | locus YOL078W, strain AVO1, active compounds read low 0.991 | locus YOL136C, strain PFK27, active compounds read low 0.955 | locus YOR061W, strain CKA2, active compounds read low 0.925 | locus YOR119C, strain RIO1, active compounds read low 0.983 | locus YOR231W, strain MKK1, active compounds read low 0.904 | locus YOR329C, strain SCD5, active compounds read low 0.987 | locus YPL031C, strain PHO85, active compounds read low 0.958 | locus YPL153C, strain RAD53, active compounds read low 0.943 | locus YPL204W, strain HRR25, active compounds read low 0.973 | locus YPL209C, strain IPL1, active compounds read low 0.988 | locus YPL256C, strain CLN2, active compounds read low 0.891 | locus YPR025C, strain CCL1, active compounds read low 0.986 | locus YPR106W, strain ISR1, active compounds read low 0.988 | locus YPR111W, strain DBF20, active compounds read low 0.986 | strain NNK1, active compounds read low 0.992 | strain TSCII, active compounds read low 0.996
active: locus YLR113W, strain HOG1, active compounds read low 0.847
